# Measured values: PubChem BioAssay (NCATS)
# Where “and” joins values, the source holds several entries; their conditions need not be identical. Equal values may be shown once. Values without a mark were called inactive. Results filed as inconclusive are left out. A call without a number means that no potency is given here. Calls of active or inactive are those of the source. Unless noted, the call rests on the fitted dose curve; in most records, active means well fitted curve in the direction sought with a large enough effect; inconclusive means small, poorly fitted or top-dose-only effect, or another doubt; inactive means no such curve, though single readings can be large; an effect the other way counts as inactive or inconclusive.
# Experiments:
# [1] = qHTS Assay for Identification of Small Molecule Antagonists for NFkB Signaling Pathway (AID 895; active means well fitted inhibition curve with a large enough effect in the signal ratio, with a control signal flat, not every such curve was filed as active; the % refers to the signal ratio)
# Summary of the method: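 NFkB-bla ME-180 cervical carcinoma cells with beta-lactamase reporter under NFkB response element; compounds added, then TNF alpha at 10 pM final (EC50), 5 h at 37 C. LiveBLAzer substrate 2 h, room temperature; emission 460/530 nm at 405 nm excitation.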
# [2] = qHTS Assay for Identification of Small Molecule Agonists for Thrombopoietin (TPO) Signaling Pathway (AID 917)
# Summary of the method: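 First, Ba/F3 cells with human TPO receptor were held overnight without IL-3. Next, compounds and TPO (26 pM final) were added. After 24 hrs at 37 C, luciferase detection reagent was added and luminescence measured following 10 min at room temperature.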
# [3] = target: Muscarinic acetylcholine receptor M1 (Rattus norvegicus) (UniProt P08482); experiment: qHTS Assay for Antagonists of Acetylcholine Muscarinic M1 Receptor: Kinetic Measurement of Intracellular Calcium Response (AID 943); further: nearly all actives have a fitted effect of over 75% in size; further: potency means the concentration at half of the fitted maximal effect
# Summary of the method: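 Antagonism is measured as inhibition of the carbachol-evoked calcium rise in CHO cells transfected with rat M1. Cells are dye-loaded, exposed to compound for 10 min, then stimulated with 100 nM carbachol (EC80).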
# [4] = target: Alpha-galactosidase A (Homo sapiens) (UniProt P06280); experiment: Counterscreen for Glucocerebrosidase Inhibitors: qHTS Assay for Human alpha-Galactosidase at pH 4.5 (AID 992)
# Summary of the method: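 Each compound is preincubated briefly with 2 nM enzyme before substrate addition (80 uM); plates then sit 20 min at ambient temperature, are quenched with 1M NaOH/1M glycine, and read fluorometrically.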
# [5] = target: alpha-glucosidase (Oryza sativa, rice) (UniProt Q653V4); experiment: Counterscreen for Glucocerebrosidase Inhibitors: qHTS Assay for Rice alpha-Glucosidase at pH 5.0 (AID 997)
# Summary of the method: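 Endpoint fluorogenic assay at pH 5.0: compounds (0.7 nM to 77 uM) titrated against 4 nM rice enzyme and 400 uM 4-MU-alpha-glucoside for 20 min at room temperature; NaOH/glycine stop, read ex 365/em 440 nm, Hill-fitted AC50.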
# [6] = target: Cytochrome P450 2D6 (Homo sapiens) (UniProt P10635); experiment: qHTS Assay for Inhibitors and Substrates of Cytochrome P450 2D6 (AID 891); further: nearly all actives have a fitted effect of over 60% in size; further: potency means the concentration at half of the fitted maximal effect
# Summary of the method: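 Luminescent read-out of luciferin formed by 5 nM human CYP2D6 demethylating 30 uM Luciferin-ME EGE (Km level) over 60 min at room temperature after NADPH regeneration addition. Data normalized to full inhibition by 1.43 uM quinidine.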
# [7] = target: Cytochrome P450 2C19 (Homo sapiens) (UniProt P33261); experiment: qHTS Assay for Inhibitors and Substrates of Cytochrome P450 2C19 (AID 899); further: nearly all actives have a fitted effect of over 60% in size; further: potency means the concentration at half of the fitted maximal effect
# Summary of the method: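 NADPH-dependent conversion of Luciferin-H EGE (10uM, at KM) by 5nM enzyme in 50mM KPO4, 60 min at 37C following 10 min compound preincubation. Stopped with luciferin detection buffer; luminescence read after 20 min.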
# [8] = Confirmation and Secondary Assay for Modulators of Hemoglobin Beta Chain Splicing at IVS2 654 locus (AID 910);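 further: per-well total GFP intensity by laser scanning cytometry after 2-day treatment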
# Summary of the method: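 HeLa cells stably carrying EGFP interrupted by mutant beta-globin IVS2-654 intron (CMV-driven) were treated with compound for 2 days at 37C; corrected splicing was scored as total peak GFP intensity per well (488 nm excitation, 500-520 nm emission).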
# [9] = Confirmation and Secondary Assay for Modulators of Hemoglobin Beta Chain Splicing at IVS2 705 locus (AID 930);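 further: HeLa cells stably expressing the EGFP-705 splicing reporter; GFP fluorescence per well restored by corrected splicing of the IVS2-705 intron in EGFP; series mostly up to about 46 µM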
# Summary of the method: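 Fluorescence gain (488 nm laser, 500-520 nm PMT) reflects restored correct splicing of a mutant IVS2-705 intron inside EGFP in stably transfected HeLa cells after 2-day compound treatment.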
# [10] = target: Muscarinic acetylcholine receptor M1 (Rattus norvegicus) (UniProt P08482); experiment: qHTS Assay for Antagonists of Acetylcholine Muscarinic M1 Receptor: Measurement of IP-One Response (AID 944); further: nearly all actives have a fitted effect of over 75% in size; further: potency means the concentration at half of the fitted maximal effect
# Summary of the method: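 Antagonist mode with rat M1 receptor transfected into CHO cells. Compound is added first for 10 min, carbachol at its EC80 follows for 30 min, and lysis reagents then allow TR-FRET detection of accumulated IP1.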
# [11] = target: Cytochrome P450 2C9 (Homo sapiens) (UniProt P11712); experiment: qHTS Assay for Inhibitors and Substrates of Cytochrome P450 2C9 (AID 883); further: nearly all actives have a fitted effect of over 60% in size
# Summary of the method: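 A luminogenic readout tracked human CYP2C9 (10nM) converting deoxyluciferin (100uM, at KM) in 25mM KPO4 during 60 min at 37C with regenerated NADPH. Values normalized to 57uM sulphaphenazole as complete inhibition.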
# [12] = target: Cytochrome P450 3A4 (Homo sapiens) (UniProt P08684); experiment: qHTS Assay for Inhibitors and Substrates of Cytochrome P450 3A4 (AID 884); further: nearly all actives have a fitted effect of over 50% in size; further: potency means the concentration at half of the fitted maximal effect
# Summary of the method: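 Luminescent readout of luciferin produced by CYP3A4 (20 nM) dealkylation of Luciferin-PPXE, 25 uM (its KM). NADPH-driven reaction ran 60 min at RT after 10 min compound preincubation; data scaled to 57 uM ketoconazole as 100% inhibition.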
# [13] = qHTS Assay for Identification of Small Molecule Agonists for Hypoxia Response Element Signaling Pathway (AID 914; active means well fitted activation curve with a large enough effect in the signal ratio, with a control signal flat, not every such curve was filed as active; the % refers to the signal ratio); conditions: ME-180 (cervical carcinoma) HRE-bla reporter, beta-lactamase ratio, CoCl2, 17 h; activation: hits give high values
# Summary of the method: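 A beta-lactamase reporter under hypoxia response element control in ME-180 cells served as the system. Compound titrations plus EC50 CoCl2 ran 17 h at 37 degrees Celsius; AC50 values were fitted from %Activity.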
# [14] = target: Cytochrome P450 2C9 (Homo sapiens) (UniProt P11712); experiment: Cytochrome P450 family 2 subfamily C member 9 (CYP2C9) small molecule antagonists: luciferase biochemical (cell-free) qHTS assay (AID 1645842; active means well fitted curve in the direction sought with a large enough effect in the repeat runs; an effect the other way counts as inactive or inconclusive; further: potency means the concentration at half of the fitted maximal effect; nearly all actives have a fitted effect of over 55% in size)
# Summary of the method: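 P450-Glo CYP2C9 system: proluciferin substrate with enzyme in mix containing 0.4% BSA, 10 min at room temperature, then NADPH regeneration solution added and incubated 1 h at 37C. Detection reagent stopped reaction; luminescence read after 20 min as RLU.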
# [15] = target: DNA dC->dU-editing enzyme APOBEC-3G (Homo sapiens) (UniProt Q9HC16); experiment: qHTS for inhibitors of Vif-A3G interactions: Validation (AID 588379)
# Summary of the method: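 Yellow fluorescence (Ex 488, Em 500-530) of Vif-coexpressing HeLa A3G-eYFP cells, scanned by Acumen cytometer, reports blocked A3G degradation. Cells plated at 700/well overnight at 37 deg C before compound addition, then a further overnight compound incubation at 37 deg C.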
# Chain of Cytochrome P450 2C19 (Homo sapiens) (P33261 whole entry, looked up): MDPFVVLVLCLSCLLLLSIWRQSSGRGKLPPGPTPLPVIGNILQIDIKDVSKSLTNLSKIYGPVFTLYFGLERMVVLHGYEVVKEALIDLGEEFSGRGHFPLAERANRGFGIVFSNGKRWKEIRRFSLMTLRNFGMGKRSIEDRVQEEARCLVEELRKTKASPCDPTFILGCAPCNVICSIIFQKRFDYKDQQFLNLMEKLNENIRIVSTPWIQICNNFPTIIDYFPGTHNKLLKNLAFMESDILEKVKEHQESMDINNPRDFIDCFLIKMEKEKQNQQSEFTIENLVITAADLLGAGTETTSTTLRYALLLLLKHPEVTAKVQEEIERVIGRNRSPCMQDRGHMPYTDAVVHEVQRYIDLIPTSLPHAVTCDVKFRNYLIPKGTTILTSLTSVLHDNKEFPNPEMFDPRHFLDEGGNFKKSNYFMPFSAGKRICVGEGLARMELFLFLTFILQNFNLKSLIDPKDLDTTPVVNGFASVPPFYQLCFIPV
# Chain of Muscarinic acetylcholine receptor M1 (Rattus norvegicus) (P08482 whole entry, looked up): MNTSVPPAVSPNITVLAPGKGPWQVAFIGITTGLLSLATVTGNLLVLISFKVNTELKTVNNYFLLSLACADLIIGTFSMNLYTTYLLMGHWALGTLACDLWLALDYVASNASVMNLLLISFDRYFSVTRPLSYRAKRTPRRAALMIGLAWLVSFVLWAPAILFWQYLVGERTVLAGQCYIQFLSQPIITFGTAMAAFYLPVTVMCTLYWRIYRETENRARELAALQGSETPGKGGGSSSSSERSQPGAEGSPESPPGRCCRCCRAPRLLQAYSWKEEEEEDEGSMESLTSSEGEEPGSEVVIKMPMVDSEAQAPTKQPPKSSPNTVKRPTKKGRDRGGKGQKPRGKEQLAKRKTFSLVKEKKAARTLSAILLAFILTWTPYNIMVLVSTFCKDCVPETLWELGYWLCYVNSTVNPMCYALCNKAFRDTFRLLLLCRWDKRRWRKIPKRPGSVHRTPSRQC
# Chain of Cytochrome P450 2D6 (Homo sapiens) (P10635 whole entry, looked up): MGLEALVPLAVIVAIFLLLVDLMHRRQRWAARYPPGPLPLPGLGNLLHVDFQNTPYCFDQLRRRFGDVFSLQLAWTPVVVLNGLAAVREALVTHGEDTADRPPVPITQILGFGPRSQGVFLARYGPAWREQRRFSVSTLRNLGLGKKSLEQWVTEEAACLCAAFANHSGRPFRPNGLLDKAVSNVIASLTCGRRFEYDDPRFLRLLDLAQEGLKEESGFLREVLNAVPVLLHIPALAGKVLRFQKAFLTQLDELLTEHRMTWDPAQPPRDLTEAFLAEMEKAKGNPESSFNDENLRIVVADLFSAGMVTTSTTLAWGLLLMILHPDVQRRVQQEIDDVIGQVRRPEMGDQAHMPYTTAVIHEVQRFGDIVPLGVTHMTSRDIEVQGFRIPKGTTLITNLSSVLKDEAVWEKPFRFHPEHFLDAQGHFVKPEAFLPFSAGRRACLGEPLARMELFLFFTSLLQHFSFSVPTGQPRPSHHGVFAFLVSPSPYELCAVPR
# Chain of Alpha-galactosidase A (Homo sapiens) (P06280 whole entry, looked up): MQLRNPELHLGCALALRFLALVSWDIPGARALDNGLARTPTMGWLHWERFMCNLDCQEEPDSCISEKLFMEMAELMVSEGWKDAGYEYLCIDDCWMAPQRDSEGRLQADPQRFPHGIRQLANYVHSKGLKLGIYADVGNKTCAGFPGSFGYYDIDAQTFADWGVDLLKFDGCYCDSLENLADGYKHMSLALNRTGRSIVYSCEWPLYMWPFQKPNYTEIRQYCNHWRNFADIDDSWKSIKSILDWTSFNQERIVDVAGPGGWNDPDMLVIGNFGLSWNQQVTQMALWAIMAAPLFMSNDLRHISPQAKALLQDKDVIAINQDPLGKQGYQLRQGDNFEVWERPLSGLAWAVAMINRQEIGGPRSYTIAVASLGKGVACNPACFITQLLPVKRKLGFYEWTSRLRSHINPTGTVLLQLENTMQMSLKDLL
# Chain of Cytochrome P450 3A4 (Homo sapiens) (P08684 whole entry, looked up): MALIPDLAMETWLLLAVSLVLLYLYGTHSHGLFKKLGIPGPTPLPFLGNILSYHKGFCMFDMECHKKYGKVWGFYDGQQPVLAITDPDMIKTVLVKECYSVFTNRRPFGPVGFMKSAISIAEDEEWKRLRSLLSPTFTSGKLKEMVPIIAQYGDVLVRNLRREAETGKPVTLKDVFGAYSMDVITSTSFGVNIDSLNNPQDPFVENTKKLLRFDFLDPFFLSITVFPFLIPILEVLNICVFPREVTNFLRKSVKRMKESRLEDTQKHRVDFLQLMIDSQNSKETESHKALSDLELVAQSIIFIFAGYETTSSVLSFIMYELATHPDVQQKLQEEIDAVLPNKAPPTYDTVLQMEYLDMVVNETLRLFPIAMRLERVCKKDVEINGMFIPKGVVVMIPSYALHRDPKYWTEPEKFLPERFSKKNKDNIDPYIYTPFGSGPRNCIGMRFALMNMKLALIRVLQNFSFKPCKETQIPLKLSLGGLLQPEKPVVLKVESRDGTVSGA
# Chain of Cytochrome P450 2C9 (Homo sapiens) (P11712 whole entry, looked up): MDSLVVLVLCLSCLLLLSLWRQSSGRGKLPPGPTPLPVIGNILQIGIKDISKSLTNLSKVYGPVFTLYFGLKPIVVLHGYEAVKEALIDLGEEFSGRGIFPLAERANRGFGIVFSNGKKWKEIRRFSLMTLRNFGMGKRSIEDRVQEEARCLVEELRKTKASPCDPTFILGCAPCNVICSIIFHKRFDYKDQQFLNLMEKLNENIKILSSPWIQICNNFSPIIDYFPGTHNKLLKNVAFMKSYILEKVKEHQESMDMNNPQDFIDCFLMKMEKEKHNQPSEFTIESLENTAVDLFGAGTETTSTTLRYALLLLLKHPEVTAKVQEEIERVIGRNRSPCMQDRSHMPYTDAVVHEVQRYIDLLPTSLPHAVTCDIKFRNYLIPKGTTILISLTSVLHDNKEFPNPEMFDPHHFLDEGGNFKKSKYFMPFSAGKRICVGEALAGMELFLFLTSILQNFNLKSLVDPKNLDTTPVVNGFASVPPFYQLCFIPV
# Chain of DNA dC->dU-editing enzyme APOBEC-3G (Homo sapiens) (Q9HC16 whole entry, looked up): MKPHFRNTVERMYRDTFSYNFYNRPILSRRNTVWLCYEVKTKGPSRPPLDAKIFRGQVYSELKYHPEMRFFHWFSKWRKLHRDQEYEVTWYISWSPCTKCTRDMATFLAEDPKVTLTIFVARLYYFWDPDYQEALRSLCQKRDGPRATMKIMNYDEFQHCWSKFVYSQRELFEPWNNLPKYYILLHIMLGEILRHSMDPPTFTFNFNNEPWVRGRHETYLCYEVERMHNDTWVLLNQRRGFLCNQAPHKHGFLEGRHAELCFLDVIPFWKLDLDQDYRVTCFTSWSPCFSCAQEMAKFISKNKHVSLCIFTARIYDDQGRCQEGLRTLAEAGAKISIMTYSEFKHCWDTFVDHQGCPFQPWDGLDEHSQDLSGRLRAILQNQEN
smiles,measurement,setting,value
C[C@H](NCCc1ccc(O)cc1)[C@@H](O)c1ccc(O)cc1,Potency,[1],inactive
same,outcome,[2],inactive
same,Potency,[3],12600 nM (active)
same,outcome,[4],inactive
same,outcome,[5],inactive
CCN(CC)CCC[C@H](C)Nc1c2ccc(Cl)cc2nc2ccc(OC)cc12,Potency,[6],199 nM (active) and 126 nM (active)
same,outcome,[4],inactive
same,outcome,[5],inactive
C[C@@](N)(Cc1ccc(O)c(O)c1)C(=O)O,Potency,[6],inactive
same,Potency,[7],inactive
same,Potency,[8],inactive
same,outcome,[2],inactive
same,outcome,[9],inactive
same,outcome,[4],inactive
same,outcome,[5],inactive
CC[C@H](NC(C)C)[C@H](O)c1ccc(O)c(O)c1,Potency,[3],inactive
same,Potency,[10],inactive
same,outcome,[4],inactive
same,outcome,[5],inactive
CC(=O)O[C@@H](C)C[N+](C)(C)C,outcome,[2],inactive
same,Potency,[3],inactive
same,Potency,[10],inactive
same,outcome,[4],inactive
same,outcome,[5],inactive
CCN(CC)CCC[C@H](C)Nc1ccnc2cc(Cl)ccc12,outcome,[2],inactive
same,Potency,[3],5010 nM (active)
same,outcome,[4],inactive
same,outcome,[5],inactive
CN1[C@@H](CC(=O)c2ccccc2)CCC[C@@H]1C[C@@H](O)c1ccccc1,Potency,[11],inactive
same,Potency,[6],251 nM (active) and 79.4 nM (active) and 10 nM (active)
same,Potency,[7],inactive
same,outcome,[2],inactive
same,outcome,[4],inactive
same,outcome,[5],inactive
C[C@@H](CN(C)C)CN1c2ccccc2CCc2ccccc21,Potency,[6],5.01 µM (active)
same,Potency,[3],141 nM (active)
same,Potency,[10],126 nM (active)
same,outcome,[4],inactive
same,outcome,[5],inactive
CC1(C)O[C@@H]2C[C@H]3[C@H]4C[C@H](F)C5=CC(=O)C=C[C@@]5(C)[C@@H]4[C@H](O)C[C@]3(C)[C@]2(C(=O)CO)O1,Potency,[7],inactive
OCCN1CCN(CC/C=C2\c3ccccc3Sc3ccc(C(F)(F)F)cc32)CC1,Potency,[3],891 nM (active)
same,Potency,[10],5010 nM (active)
same,outcome,[4],inactive
same,outcome,[5],inactive
CCN(CC)CC#CCOC(=O)[C@@](O)(c1ccccc1)C1CCCCC1,outcome,[4],inactive
same,outcome,[5],inactive
CN(C)CC[C@H](c1ccc(Br)cc1)c1ccccn1,outcome,[4],inactive
same,outcome,[5],inactive
C[C@@H](C(=O)O)c1cccc(C(=O)c2ccccc2)c1,Potency,[1],inactive
same,outcome,[4],inactive
same,outcome,[5],inactive
O=C(O)/C=C\c1ccc(O)c(O)c1,Potency,[11],inactive
same,Potency,[6],inactive
same,Potency,[7],inactive
COCCc1ccc(OC[C@H](O)CNC(C)C)cc1,Potency,[1],inactive
same,outcome,[2],inactive
same,outcome,[4],inactive
same,outcome,[5],inactive
CC1=C(C(=O)O)N2C(=O)[C@@H](NC(=O)[C@@H](N)c3ccccc3)[C@@H]2SC1,Potency,[1],inactive
same,outcome,[2],inactive
same,outcome,[4],inactive
same,outcome,[5],inactive
CN(C)CCO[C@](C)(c1ccccc1)c1ccccn1,outcome,[2],inactive
same,outcome,[4],inactive
same,outcome,[5],inactive
Cc1ccccc1[C@@H](OCCN(C)C)c1ccccc1,Potency,[11],inactive
same,outcome,[2],inactive
same,outcome,[4],inactive
same,outcome,[5],inactive
C1CCN2C[C@H]3C[C@H](CN4CCCCC34)C2C1 (stereo partly specified),Potency,[8],inactive
same,outcome,[9],inactive
CS(=O)(=O)Nc1cccc(-c2ccc3ncnc(NCc4cccnc4)c3c2)c1,Potency,[12],398 nM (active)
same,Potency,[7],50.1 nM (active)
same,Potency,[8],inactive
same,activation,[13],-27.3%
Cc1nnc(SCC(=O)NCc2ccccc2Cl)c2nn(-c3ccccc3)c(C)c12,Potency,[14],3010 nM (active)
Cc1ccc(Cn2c(C)c3cnn(CC(=O)NCc4ccccc4)c(=O)c3c2C)cc1,Potency,[14],12000 nM (active)
CCCN1C[C@H](CSC)C[C@H]2c3cccc4[nH]cc(c34)C[C@@H]21,Potency,[11],inactive
same,Potency,[6],0.0316 µM (active)
same,Potency,[7],inactive
CCN1CCC[C@@H]1CNC(=O)c1cc(S(N)(=O)=O)ccc1OC,Potency,[11],inactive
same,Potency,[6],inactive
same,Potency,[1],inactive
same,Potency,[7],inactive
same,outcome,[2],inactive
same,outcome,[4],inactive
same,outcome,[5],inactive
CC1CC2C3CCC4=CC(=O)C=C[C@@]4(C)[C@]3(F)C(O)C[C@]2(C)[C@]1(O)C(=O)CO (stereo partly specified),Potency,[8],inactive
Nc1ccccc1C(=O)CC(N)C(=O)O (stereo unspecified),Potency,[12],inactive
same,Potency,[8],inactive
same,outcome,[9],inactive
same,outcome,[15],inactive
CO/N=C(/C(=O)NC1C(=O)N2C(C(=O)O)=C(CSc3nc(=O)c(O)nn3C)CSC12)c1csc(N)n1 (stereo unspecified),Potency,[8],inactive
same,outcome,[9],inactive
CC(CCC(=O)O)C1CCC2C3C(O)C[C@@H]4CC(O)CC[C@@]4(C)C3CC[C@@]12C (stereo partly specified),Potency,[8],inactive
O=c1[nH]cnc2c1ncn2C1OC(CO)C(O)C1O (stereo unspecified),Potency,[12],inactive
same,Potency,[8],inactive
same,outcome,[15],inactive
C=C1C2CC[C@@]3(C)C(c4ccoc4)OC(=O)C[C@@]13OC1CC(O)C(C)(C)C(CC(=O)OC)[C@@]12C (stereo partly specified),Potency,[12],12.6 µM (active) and 7.94 µM (active)
same,Potency,[8],inactive
same,outcome,[9],inactive
